# The campaign covered roughly 310,000 compounds. About 17,000 (5.5%) were called active. About 11% were inconclusive and are not listed. Calls come from the whole dose curve; as a rule, active = well fitted inhibition curve with a large enough effect; inconclusive = small, poorly fitted or top-dose-only effect, or effect the other way; inactive = no such curve, though single readings can be large or run the other way. Shown is part of a subset that was picked to be rich in actives. Entries that show only a call come without a potency.
# Molecular target: Nuclear receptor ROR-gamma (Mus musculus) (UniProt P51450)
# Test: qHTS for inhibitors of ROR gamma transcriptional activity; note: nearly all actives have a fitted effect of over 60% in size
# Conditions: Drosophila S2 Gal4-RORgamma UAS-luciferase reporter, 20 h; series mostly up to 53.6 µM
# Excerpt: NIH Molecular Libraries Probe Production Network [MLPCN] NIH Chemical Genomics Center [NCGC] MLPCN Grant: R03 DA026211-01 Assay Provider: Dan Littman, New York University Assay Overview: The retinoic acid-related orphan receptor (ROR) gamma is a transcription factor that has a central role in the differentiation of Th17 cells, a subset of T helper cells that secrete the inflammatory cytokines IL-17, IL-17F, and IL-22. Th17 cells have been implicated in graft versus host disease, autoimmune disease and asthma. ROR gamma is induced in naive T helper cells in the presence of TGF-beta combined with IL-6, IL-21, or IL-23, and thereafter directs the expression of the Th17 lineage cytokines. To study the mechanism of action of ROR gamma, an insect cell-based assay was screened. This Drosophila Schneider cell line was stably transfected with two vectors: a gene expressing a fusion of the Gal4 DNA binding domain and ROR gamma transactivation domain under the control of the metallothionine promoter and a Photinus luciferase reporter regulated by the Gal4 binding site enhancer, UAS. […] Small molecule inhibitors of ROR gamma activity are detected by a decrease in luciferase reporter activity.
# Assay Protocol Summary: For screening, 600 cells in 4 uL/well were dispensed into white solid 1536-well plates (Grenier) using a solenoid-based dispenser. Following transfer of 23 nL compound or DMSO vehicle by a pin tool, the plates were incubated 1 hr at ambient temperature, and 1 uL/well copper sulfate (700 uM final concentration) was added. The plates were centrifuged 15 s at 1000 RPM and incubated 20 hr at ambient temperature. After addition of 1.5 uL Photinus luciferase detection reagent, the plates were incubated 10 min at ambient temperature and then read by an ViewLux (Perkin Elmer) to detect luminescence. Keywords: NIH Roadmap, MLPCN, MLI, MLSMR, qHTS, NCGC, qHTS, nuclear hormone receptor, retinoic acid-related orphan receptor, ROR gamma
# Potency is the fitted concentration of half-maximal effect.
# Nuclear receptor ROR-gamma (Mus musculus), sequence (P51450 whole entry, looked up): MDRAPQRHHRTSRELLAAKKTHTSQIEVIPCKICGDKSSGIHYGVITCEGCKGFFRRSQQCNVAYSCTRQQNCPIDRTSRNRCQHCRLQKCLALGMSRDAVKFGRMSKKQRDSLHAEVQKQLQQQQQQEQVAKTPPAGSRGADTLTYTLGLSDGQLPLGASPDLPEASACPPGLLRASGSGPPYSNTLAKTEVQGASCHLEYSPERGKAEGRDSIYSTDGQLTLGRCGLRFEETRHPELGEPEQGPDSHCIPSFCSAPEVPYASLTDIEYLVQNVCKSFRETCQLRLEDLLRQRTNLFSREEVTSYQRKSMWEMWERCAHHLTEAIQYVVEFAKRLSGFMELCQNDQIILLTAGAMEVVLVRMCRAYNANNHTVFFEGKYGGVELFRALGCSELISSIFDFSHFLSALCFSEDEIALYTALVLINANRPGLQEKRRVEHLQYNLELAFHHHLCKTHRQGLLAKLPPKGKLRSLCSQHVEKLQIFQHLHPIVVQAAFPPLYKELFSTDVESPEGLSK
row,Compound,Potency
1,O=S(=O)(NCc1ccccn1)c1ccc(Br)s1,8.91 µM (active)
2,COc1ccc(C2=NN(c3ccccc3)C(c3cccs3)C2)cc1 (stereo unspecified),inactive
3,CCCCN1C(=O)C(C)=C(C)C1OCCc1ccc(OC)c(OC)c1 (stereo unspecified),inactive
4,O=C(c1c(F)cccc1Cl)N1CCN(S(=O)(=O)c2ccc3c(c2)OCCCO3)CC1,inactive
5,CCc1nnc(NC(=O)c2ccc(S(=O)(=O)NC3CCCCC3)cc2)s1,inactive
6,O=C1Nc2cc(C(=O)N3CCN(c4ccc(F)cc4)CC3)ccc2NC1CSCc1cccc(F)c1 (stereo unspecified),inactive
7,COc1cc(-n2c(C)nc3cc(C(=O)NCc4ccco4)ccc32)cc(OC)c1OC,inactive
8,CC(C)CC(=O)NC(=S)NCc1ccccc1,5.01 µM (active)
9,CCOC(=O)c1c(NC(=S)NC(=O)c2ccco2)sc2c1CCCC2,3.16 µM (active)
10,Oc1ccc2ccccc2c1C=Nc1ccccc1,inactive
11,Cc1ccc2c(c1)c1ncnc(N3CCc4ccccc4C3)c1n2C,15.8 µM (active)
12,CC(C)(O)C#Cc1ccc(CN2CCC(CO)(CCc3ccccc3)CC2)cc1,inactive
13,COc1cc(C)cc(CN2CCC(Cc3ccccc3)CC2)c1O,inactive
14,CCN(CC)S(=O)(=O)c1ccc(N2CCOCC2)c(NC(=O)C2CSC3(C)CCC(=O)N23)c1 (stereo unspecified),inactive
15,CCN(CC)CCCNC(=O)COc1ccc2oc3c(c2c1)CCCC3,inactive
16,O=C(c1cccc(C(=O)N2CCN(c3ccc(F)cc3)CC2)c1)N1CCN(c2ccc(F)cc2)CC1,inactive
17,Cc1c(NC(=O)CSCc2ccccc2)cccc1C(=O)O,inactive
18,CC(=O)N1CCC(C(=O)OCc2ccc(Cl)cc2)(c2ccccc2)CC1,inactive
19,O=C(Nc1nnc(C2COc3ccccc3O2)o1)c1ccc(F)cc1 (stereo unspecified),0.562 µM (active)
20,CC(CN1CCOCC1)OC(=O)c1ccc(Cl)cc1Cl (stereo unspecified),inactive
21,COc1cc2[nH]c(=S)n(Cc3ccc(F)cc3)c(=O)c2cc1OC,1.78 µM (active)
22,CC(NC(=S)NNS(=O)(=O)c1ccc(C(C)(C)C)cc1)c1ccccc1 (stereo unspecified),8.91 µM (active)

row,Compound,Potency
1,Cc1nc(=O)c(-c2ccccc2)c(C)n1-c1ccc(Br)cc1,inactive
2,Cc1nnc(NC(=O)CCCOc2ccccc2)s1,inactive
3,C[C@@H]1CC[C@@]2(OC1)O[C@H]1C[C@H]3[C@@H]4CC=C5C[C@@H](O)[C@H](O)C[C@]5(C)C4CC[C@]3(C)[C@H]1[C@@H]2C (stereo partly specified),inactive
4,Cn1nnnc1SCC(=O)NNC(=O)c1ccc(Br)cc1,inactive
5,Cc1ccc(S(=O)(=O)N2CCCC(C(=O)N3CCN(C)CC3)C2)cc1 (stereo unspecified),inactive
6,CCN(CC(=O)Nc1ccc2c(c1)OCO2)S(=O)(=O)c1ccccc1,inactive
7,Cc1nnc(NC(=O)/C=C/c2ccco2)s1,inactive
8,NS(=O)(=O)c1ccc(NC(=S)NC(=O)c2cccc(Br)c2)cc1,11.2 µM (active)
9,CCN(CCn1cccn1)Cc1cn[nH]c1-c1ccc(OC)cc1F,inactive
10,CCOC(=O)c1ccc(NC(=O)c2nc[nH]c2C(=O)NCc2ccccc2)cc1,3.55 µM (active)
11,NC(=O)c1c(Nc2nc3c(F)cccc3s2)sc2c1CCCC2,12.6 µM (active)
12,O=C(COc1ccc(-c2ccccc2)cc1)NN=C1CCCC1,inactive
13,Cc1cccc(CSc2nnc(NC(=O)CSc3nnc(C)s3)s2)c1,inactive
14,O=S(=O)(c1cc(Cl)ccc1Cl)N1CCN(Cc2ccco2)CC1,inactive
15,Oc1ccccc1C1=NN(c2ccccc2)C(c2ccccc2)C1 (stereo unspecified),inactive
16,COc1ccc(CCOC(=O)CNC(=O)c2ccc(Cl)cc2Cl)cc1,inactive
17,COc1ccc(S(=O)(=O)NCCCCOc2ccc(Cl)cc2)cc1,inactive
18,O=C(C1CCN(Cc2ccc(Cl)cc2)CC1)N1CCN(Cc2ccc3c(c2)OCO3)CC1,inactive
19,COc1ccc2nc(C)cc(Nc3cccc(C(=O)O)c3)c2c1,inactive
20,CN(CC1CCCN(CCc2cccc(C(F)(F)F)c2)C1)C(=O)c1ccc2nc[nH]c2c1 (stereo unspecified),inactive
21,NNC(=O)CSc1nnc(-c2ccccc2)n1-c1ccccc1,inactive
22,OC(CNC1CCCC1)COc1ccc(F)cc1 (stereo unspecified),inactive

row,Compound,Potency
1,COc1ccc(S(=O)(=O)n2nc(C)c(S(=O)(=O)N3CCOCC3)c2C)cc1,inactive
2,CC(=O)Nc1ccc(-c2csc(NC(=O)Nc3ccccc3)n2)cc1,inactive
3,O=C1CSC(c2ccccc2)N1c1nc(-c2ccc(Cl)cc2Cl)cs1 (stereo unspecified),inactive
4,COc1ccccc1OCC(=O)Nc1c2c(nn1-c1ccc(F)cc1)CS(=O)(=O)C2,inactive
5,CC(C)c1nnc(NC(=O)COC(=O)/C=C/c2ccc([N+](=O)[O-])cc2)s1,inactive
6,O=C(CN(c1cc(C(F)(F)F)ccc1Cl)S(=O)(=O)c1ccccc1)NCc1cccnc1,inactive
7,CCSc1nc2sc3c(c2c(=O)n1-c1ccc(C)cc1)CCN(C)C3,inactive
8,O=C(CNC(=O)c1ccccc1)NCC(=O)OCc1ccc(Cl)cc1,inactive
9,COc1cccc(C(=O)Nc2nc3ccc(S(C)(=O)=O)cc3s2)c1,7.94 µM (active)
10,N#CNC1=NCN(CCc2ccccc2)CN1,inactive
11,Cc1scc(C(=O)NNC(=S)NCc2ccccc2)c1C,2 µM (active)
12,COc1ccc(N2CCN(CCNC(=O)Nc3cc(Cl)ccc3Cl)CC2)cc1,inactive
13,COc1ccccc1-n1cn[nH]c1=S,inactive
14,COc1ccc(N2CCN(C(=O)[C@@H](NC(=O)c3cc(OC)cc(OC)c3)C(C)C)CC2)cc1,inactive
15,COC(=O)c1sccc1NC(=S)Nc1ccc(C)cc1,inactive
16,COCc1nnc(NC(=O)c2ccc3c(c2)OCO3)s1,inactive
17,COc1cc(OC)c(C(=O)NC2CCCCCC2)cc1OC,inactive
18,COc1ccc2c(-c3ccccc3)cc(SCC(=O)N(C)C3CCS(=O)(=O)C3)nc2c1 (stereo unspecified),10 µM (active)
19,CCc1ccc(C(=O)COC(=O)c2ccco2)cc1,inactive
20,CCCNC(=O)CCc1c(C)nc2c(c(C)nn2-c2ccccc2)c1C,inactive
21,CCC1=NN(C(=O)Cc2ccc([N+](=O)[O-])cc2)C(O)(c2ccc(Br)cc2)C1 (stereo unspecified),11.2 µM (active)
22,COc1ccc(N2C(=O)C3C(C2=O)C(C(=O)c2ccccc2)N2CCCC32)cc1 (stereo unspecified),11.2 µM (active)

row,Compound,Potency
1,COc1cc(/C(=C/c2ccccc2)c2ccccc2)c2c(c1)oc1ccccc12,inactive
2,COc1ccc(C(=O)NC2CC2)cc1OC1CCN(Cc2ccc(SC)cc2)CC1,inactive
3,COc1ccc(-c2csc(-c3cccs3)n2)cc1OC,inactive
4,COC(=O)Cc1[nH]n(-c2nc3ccccc3s2)c(=O)c1C(C)=Nc1ccc(OC)cc1,inactive
5,CC1(c2ccc(Cl)cc2)NC(=O)N(CC(=O)c2ccc3c(c2)OCO3)C1=O (stereo unspecified),inactive
6,Cc1cc(-c2cccs2)nc(-n2cccc2)n1,inactive
7,C=Cn1cc[n+](CC(=O)c2ccc(OC)c(OC)c2)c1,inactive
8,COc1ccccc1N1CCN(S(=O)(=O)c2ccc(Cl)cc2)CC1,inactive
9,Cc1ccccc1N1CC(C(=O)Nc2ccc3c(c2)OCO3)CC1=O (stereo unspecified),inactive
10,O=C(CN(CC1CCCO1)C(=O)CNS(=O)(=O)c1ccc(Cl)cc1)NCc1ccccc1 (stereo unspecified),inactive
11,CCc1cccc(CC)c1NC(=S)Nc1ccc2cn[nH]c2c1,inactive
12,CCc1nnc(NS(=O)(=O)c2ccc(N=Cc3c(C)[nH]n(-c4ccc(C)cc4)c3=O)cc2)s1,inactive
13,CCCN(CC1COc2ccccc2O1)C(=S)Nc1ccc(C)cc1 (stereo unspecified),15.8 µM (active)
14,CCC(C)[C@H](NC(=O)N1c2ccccc2NC(=O)[C@@H]1C(C)C)C(=O)N[C@@H](Cc1ccccc1)C(=O)O (stereo partly specified),inactive
15,COc1ccc(NC(=O)c2cc([N+](=O)[O-])ccc2NC(=O)CNC2CCCCC2C)c(OC)c1 (stereo unspecified),inactive
16,O=C(Nc1ccc(NC(=O)c2cccs2)cn1)c1ccco1,11.2 µM (active)
17,CSc1ccccc1NC(=O)c1ccc2c(c1)CCN2S(C)(=O)=O,inactive
18,Brc1ccc(/C=N/N2CCN(C3c4ccccc4-c4ccccc43)CC2)s1,inactive
19,CCN1CCN(CCNC(=O)c2ccc3c(c2)NC(=O)/C(=C\c2ccc(OC)c(OC)c2)S3)CC1,inactive
20,COc1ccc(CCNC(=S)NC(=O)/C=C/c2ccc(C)cc2)cc1OC,3.16 µM (active)
21,Cc1ccc(CNC(=O)C2CCCN2S(=O)(=O)c2ccc3c(c2)C(C)(C)C(=O)N3C)cc1 (stereo unspecified),inactive
22,CC(NC(=O)C(=O)N/N=C/c1ccc(Cl)cc1)c1ccccc1 (stereo unspecified),inactive

row,Compound,Potency
1,O=C(Nc1nnc(-c2ccccc2)o1)c1cc(-c2cccs2)nc2ccccc12,4.47 µM (active)
2,CCc1cccc(OC2OC(CO)C(O)C(O)C2NC(C)=O)c1 (stereo unspecified),inactive
3,CC1(C)CC(=O)C=C(Nc2ccccc2)C1,inactive
4,O=C(CN1C(=O)COc2ccc(Cl)cc21)Nc1ccc(N2CCOCC2)cc1,inactive
5,O=C(/C=C/c1cn(-c2ccccc2)nc1-c1ccc2c(c1)OCCO2)NCCCN1CCOCC1,17.8 µM (active)
6,O=[N+]([O-])c1c(NCCO)cc(Sc2nc3ccccc3s2)c2nonc12,2.82 µM (active)
7,CCCCN1C(=O)/C(=C2/Sc3ccc(Cl)cc3N2CC)SC1=S,inactive
8,COc1cc(C(=O)NCc2nnc(SCC(=O)c3ccc(Cl)cc3)o2)cc(OC)c1OC,inactive
9,C[C@@H](NC(=O)[C@@H]1Cc2ccccc2CN1)C(=O)NC1CCCC1,inactive
10,O=C(N/N=C/c1ccccn1)c1ccc(S(=O)(=O)N2CCCCCC2)cc1,inactive
11,O=C(CCC(=O)Nc1ccccc1)N/N=C/c1ccccc1F,inactive
12,NS(=O)(=O)c1ccc(NC(=S)NC(=O)c2cccnc2)cc1,inactive
13,CN(C)S(=O)(=O)c1cccc(NC(=O)Cc2ccsc2)c1,inactive
14,Cc1ccc(N(Cc2cc3ccccc3[nH]c2=O)C(=O)c2cccs2)cc1,inactive
15,CCn1cc(S(=O)(=O)c2cccc(C)c2)c(=O)c2cc(F)c(N3CCN(C)CC3)cc21,inactive
16,CN(C)CCN(C(=O)C1=COCCO1)c1nc2ccc(Cl)cc2s1,inactive
17,N#Cc1cccc(CS(=O)(=O)c2nnnn2-c2cc(C(F)(F)F)cc(C(F)(F)F)c2)c1,inactive
18,S=C(c1ccc(-c2ccccc2)o1)N1CCCCC1,10 µM (active)

# Source: PubChem BioAssay AID2551 (National Center for Advancing Translational Sciences (NCATS), 2010)
